Data on seven molecules can be found in PubChem BioAssay (NCI).

Test systems include HCT-15 colon; HT29 colon; SNB-75 CNS; SNB-19 CNS; U251 CNS; PC-3 prostate; SK-MEL-5 melanoma; UACC-62 melanoma; LOX IMVI melanoma; SK-MEL-28 melanoma; SK-MEL-2 melanoma; EKVX NSCLC; SN12C renal; UO-31 renal; TK-10 renal; ACHN renal; CAKI-1 renal; A498 renal; CCRF-CEM leukemia; MOLT-4 leukemia.
Assay in all cases: NCI-60 one-dose screen, 48 h (100 = growth as untreated, 0 = no growth, -100 = all killed)
Conditions in all cases: 10 µM

Compounds without any hit were thinned out: in the full panel of roughly 83,000, 20% have a hit.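 Growth was measured after 48 h exposure to one concentration of compound in 96-well plates. Values under 10 count as active.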 A number with no mark means an inactive call. Activity calls are given as the source filed them.

For the molecule `O=c1oc2ccc(-c3ccc(F)cc3F)cc2c(=O)n1-c1ccc(Cl)c(C(F)(F)F)c1`, the growth in the test with HCT-15 colon was -12% (active); with HT29 colon, 9.55% (active); in the test on SNB-75 CNS it was -4.03% (active); in the test with SNB-19 CNS, 14.7%; with U251 CNS, 7.99% (active); in the test with PC-3 prostate it was 0.205% (active). For the same molecule, the growth in the test with SK-MEL-5 melanoma is -91.4% (active); in the test on UACC-62 melanoma, -54.1% (active); with LOX IMVI melanoma, -38.6% (active); in the test with SK-MEL-28 melanoma it was -20.1% (active); in the test on SK-MEL-2 melanoma, -62% (active); in the test with EKVX NSCLC, -4.43% (active). For the same molecule, the growth is -15% (active) in the test on SN12C renal; -3.08% (active) in the test on UO-31 renal; 15.3% in the test on TK-10 renal; -10.9% (active) in the test with ACHN renal; -15.8% (active) in the test on CAKI-1 renal; -17.6% (active) with A498 renal. Also, the growth with CCRF-CEM leukemia was -5.71% (active); in the test with MOLT-4 leukemia, -8.23% (active).
Regarding `Cc1cc(C)nc(NS(=O)(=O)c2ccc(N/C(N)=N/c3nccc(-c4ccccc4)n3)cc2)n1`, the growth was 59.4% in the test with HCT-15 colon; 83.5% in the test on HT29 colon; 88.3% in the test on SNB-75 CNS; 77.8% with SNB-19 CNS; 77.6% in the test with U251 CNS; 65.4% in the test on PC-3 prostate. Moreover, the growth was 46.3% in the test with SK-MEL-5 melanoma; 59% in the test on UACC-62 melanoma; 39.4% in the test with LOX IMVI melanoma; 74.5% in the test on SK-MEL-28 melanoma; 89.5% in the test with SK-MEL-2 melanoma; 43% in the test with EKVX NSCLC. Besides, the growth is 73.6% in the test on SN12C renal; 34.7% in the test with UO-31 renal; 76.4% in the test with TK-10 renal; 61.7% with ACHN renal; 43.6% with CAKI-1 renal; 71.2% in the test on A498 renal. In addition, the results for the growth in the test on CCRF-CEM leukemia and in the test on MOLT-4 leukemia were 67.7% and 38.8%, respectively.
For the molecule `O/N=C(\CSc1nnc(-c2c[nH]c3ccccc23)n1-c1ccccc1)c1ccc(Br)cc1`, the growth is -92.8% (active) in the test with HCT-15 colon; -76.9% (active) with HT29 colon; -19.9% (active) with SNB-75 CNS; -9.28% (active) in the test on SNB-19 CNS; 9.73% (active) in the test with U251 CNS; -64.4% (active) with PC-3 prostate. For the same molecule, the growth was -24.5% (active) in the test with SK-MEL-5 melanoma; -90.5% (active) with UACC-62 melanoma; -87.4% (active) in the test on LOX IMVI melanoma; -26.3% (active) in the test on SK-MEL-28 melanoma; -66.3% (active) in the test with SK-MEL-2 melanoma; -63.3% (active) in the test with EKVX NSCLC. Further, the growth was -77.2% (active) with SN12C renal; 3.58% (active) in the test with UO-31 renal; -82.8% (active) in the test with TK-10 renal; -83.5% (active) in the test with ACHN renal; -94.3% (active) with CAKI-1 renal; 62.2% with A498 renal. Also, the figures for the growth with CCRF-CEM leukemia and in the test with MOLT-4 leukemia were -6.14% (active) and -19.2% (active), respectively.
Take `Cc1ccc([N+](=O)[O-])c(C(=O)Nc2ccc(-c3ccc4c(c3)NC(=O)/C4=C\c3ccc[nH]3)cc2)c1`: the growth in the test on HCT-15 colon was -17.3% (active); in the test on HT29 colon it was 46.5%; in the test on SNB-75 CNS, 42.7%; with SNB-19 CNS it was 30.6%; in the test on U251 CNS it was 6.92% (active); in the test with PC-3 prostate it was 21.3%. Besides, the growth in the test on SK-MEL-5 melanoma was 101%; in the test with UACC-62 melanoma, 39.5%; with LOX IMVI melanoma it was 21.9%; with SK-MEL-28 melanoma, 94.8%; in the test on SK-MEL-2 melanoma, 75.5%; in the test with EKVX NSCLC, 25.7%. The growth in the test on SN12C renal was 60.1%; in the test on UO-31 renal, 76.6%; in the test on TK-10 renal, 105%; in the test on ACHN renal, 66.4%; in the test with CAKI-1 renal, 69.4%; in the test on A498 renal it was 134%. Further, the growth in the test with CCRF-CEM leukemia is 22.1%; with MOLT-4 leukemia, 14.1%.
With `Cc1ccc2nc(-c3ccc(-c4nnc(SCC(=O)Nc5ccc(Cl)cc5)o4)cc3)[nH]c2c1`, the growth was 21.9% in the test on HCT-15 colon; 31.2% in the test with HT29 colon; 101% with SNB-75 CNS; 26.7% with SNB-19 CNS; -21% (active) with U251 CNS; 14% in the test on PC-3 prostate. Also, the growth with SK-MEL-5 melanoma was 83.9%; in the test with UACC-62 melanoma, 56.3%; in the test on LOX IMVI melanoma it was -45.6% (active); in the test on SK-MEL-28 melanoma, 39.7%; with SK-MEL-2 melanoma it was 95%; in the test with EKVX NSCLC it was 58.7%. The growth in the test on SN12C renal is -3% (active); in the test with UO-31 renal it was 56.6%; with TK-10 renal, 38.1%; with ACHN renal, 7.34% (active); in the test with CAKI-1 renal, 21.7%; with A498 renal it was 73.9%. The growth with CCRF-CEM leukemia was 58.8%; in the test on MOLT-4 leukemia it was 35.6%.
`CN1CCN(c2ccc(C(=O)/C=C/c3ccc(C#N)cc3)cc2)CC1`: the growth in the test on HCT-15 colon was 33.6%; with HT29 colon, 35.4%; in the test with SNB-75 CNS, 94.2%; in the test on SNB-19 CNS, 79.3%; with U251 CNS, 49.9%; in the test on PC-3 prostate, 94.7%. Also, the growth in the test on SK-MEL-5 melanoma is 83.9%; in the test with UACC-62 melanoma it was 79.9%; with LOX IMVI melanoma it was 16.7%; in the test on SK-MEL-28 melanoma, 108%; in the test on SK-MEL-2 melanoma it was 104%; in the test with EKVX NSCLC it was 82%. In addition, the growth with SN12C renal was 73.8%; in the test with UO-31 renal, 61.8%; in the test on TK-10 renal, 102%; in the test with ACHN renal it was 83.5%; in the test on CAKI-1 renal it was 63.8%; in the test with A498 renal, 103%. Further, the growth in the test with CCRF-CEM leukemia was 65.9%; in the test on MOLT-4 leukemia, 90.5%.
Take `CN1CCCN(Cc2ccc(C(=O)Nc3cccc(Nc4ccc5cc(O)ccc5n4)c3)cc2C(F)(F)F)CC1`: the growth is 14.6% in the test on HCT-15 colon; 27.8% in the test with HT29 colon; 32.2% in the test on SNB-75 CNS; 81.1% in the test with SNB-19 CNS; 33.7% with U251 CNS; 51.3% in the test on PC-3 prostate. The growth in the test with SK-MEL-5 melanoma was 32.4%; in the test with UACC-62 melanoma, 88.1%; with LOX IMVI melanoma, -100% (active); in the test on SK-MEL-28 melanoma, -67.9% (active); in the test on SK-MEL-2 melanoma, 111%; in the test on EKVX NSCLC, 71.1%. Further, the growth with SN12C renal is 86.8%; with UO-31 renal, 91.7%; with TK-10 renal, 134%; with ACHN renal it was 86.4%; in the test with CAKI-1 renal, 74.7%; in the test with A498 renal, 139%. For the same molecule, the values for the growth in the test on CCRF-CEM leukemia and with MOLT-4 leukemia were -9.62% (active) and -6.61% (active), respectively.
